The values below come from PubChem BioAssay AID2685 (National Center for Advancing Translational Sciences (NCATS), 2010).

About 2,100 (0.66%) of roughly 320,000 compounds were called active. Inconclusive results (about 53%) are left out. Calls come from the whole dose curve; as a rule, active = well fitted inhibition curve with a large enough effect in the signal ratio, with a control signal flat (not every such curve was filed as active); inconclusive = small, poorly fitted or top-dose-only effect, or effect the other way, or a change in a side signal; inactive = flat fitted curve, though single readings scatter; the % refers to the signal ratio. What follows is part of a selection rich in actives, with near analogues and random picks from the rest.
Potency is the fitted concentration of half-maximal effect.

A short description of the test: qHTS Assay for Lipid Storage Modulators in Drosophila S3 Cells.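 For cell number change: cells counted by Cell Tracker Red CMTPX staining in the red channel.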 For lipid storage change, negative = inhibition: % is set by controls: 0 for no effect and ±100 for the full control effect. The following applies: BODIPY lipid droplet fluorescence, 18-24 h, cells fed with added oleic acid; cell number change: measured here: cell count max response; series mostly up to 46.1 µM; lipid storage change, negative = inhibition: at the top concentration. The method, boiled down:
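Laser-scanning cytometry quantifies lipid droplet accumulation (500–530 nm total intensity; droplet/cell object ratio) in oleic acid-fed (400 uM added) Drosophila S3 cells treated with a concentration series. 20 uM Triacsin C defined 100% inhibition.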
As to `O=C(COC(=O)c1cccs1)Nc1ccccc1C(F)(F)F`, the “lipid storage change, negative = inhibition” value is -1.51% (inactive) and the cell number change is -6.32%.

`CCCCC1CCC(C(=O)N(C)CC(=O)Nc2cccc(F)c2)CC1` (centres undefined): the Potency was 0.651 µM (active) and the cell number change was 20.8%.

For `Cc1ccc(OCC(=O)NNC(=S)NC(=O)c2ccc(Br)o2)c(C)c1`, the “lipid storage change, negative = inhibition” value was 19.1% (inactive) and the cell number change was 7.54%.

Consider `N=c1n(CCN2CCCC2)c2ccccc2n1CC(O)c1ccco1` (centres undefined), for which the Potency was 23.1 µM (active) and the cell number change is 7.5%.

`Cc1ccc2nc3sc(-c4nnc(-c5ccccc5[N+](=O)[O-])o4)c(N)c3cc2c1`: the call was inactive.

In the case of `CCCCNC(=O)CC1Nc2ccccc2NC1=O` (centres undefined), the result was inactive.

With `CC(=O)Nc1ccc(NC(=O)C2CC(=O)Nc3nc4ccccc4n32)cc1` (centres undefined), the “lipid storage change, negative = inhibition” value is 9.73% (inactive) and the cell number change is -1.64%.

For the compound `Cc1ccc(O)c(NC(=O)CN(C)S(=O)(=O)c2ccc(Cl)cc2)c1`, the “lipid storage change, negative = inhibition” value was -11.4% (inactive) and the cell number change is 2.51%.

`COc1ccc(NS(=O)(=O)c2ccc3c(c2)oc(=O)n3C)cc1Cl`: the “lipid storage change, negative = inhibition” value is 4.42% (inactive) and the cell number change was 10.6%.

On to `Cc1cc(C)nc(SCC(=O)Nn2cnnc2)n1`, for which the “lipid storage change, negative = inhibition” value is -6.33% (inactive) and the cell number change is -0.845%.

With `OCC1(CCc2ccccc2)CCN(Cc2ccccc2Cl)CC1`, the “lipid storage change, negative = inhibition” value was 5.38% (inactive) and the cell number change was 4.39%.

For the compound `C=C(C)C(=O)N1CC2(CC(c3cccc(NC(=O)CC(c4ccccc4)c4ccccc4)c3)=NO2)C[C@H]1C(N)=O` (some centres undefined), the “lipid storage change, negative = inhibition” value is 7.73% (inactive) and the cell number change worked out at -5.55%.

Turning to `c1ccc(-c2csc3ncnc(NCc4ccccn4)c23)cc1`, the “lipid storage change, negative = inhibition” value is -14.3% (inactive) and the cell number change was found to be -13.1%.

`O=C1NC(N2CCOCC2)=N/C1=C/c1ccc2c(c1)OCO2`: the “lipid storage change, negative = inhibition” value was 5.19% (inactive).

As to `COc1ccc(N2CCN(C(=O)CSc3nnc(C)c(=O)[nH]3)CC2)cc1`, the Potency is 29.1 µM (active) and the cell number change was 2.46%.

In the case of `COc1cc(C(=O)NCCC2=CCCCC2)ccc1OC1CCN(C(C)=O)CC1`, the “lipid storage change, negative = inhibition” value is -13.8% (inactive) and the cell number change stood at 8.8%.

As to `Cc1cccc(C(=O)NCc2nnc(SCC(=O)Nc3nncs3)n2C)c1`, the “lipid storage change, negative = inhibition” value is 23.4% (inactive) and the cell number change was -2.14%.

Consider `CC(NC(=O)C1CCCN(C(=O)N(C)C)C1)c1ccccc1` (centres undefined), for which the Potency was 25.9 µM (active) and the cell number change amounted to 2.04%.

Consider `COc1cccc2c1OC1(C)CC2NC(=O)N1c1cccc(C(=O)N2CCN(c3ccccc3)CC2)c1` (centres undefined), for which the compound was called inactive and the cell number change is 3.44%.

As for `NNC(=O)c1csc(-c2ncc(C(F)(F)F)cc2Cl)n1`, the “lipid storage change, negative = inhibition” value is 10.2% (inactive) and the cell number change is 17.7%.

`CSc1nc(=S)n(-c2ccccc2)c(C)c1C(C)=O`: the “lipid storage change, negative = inhibition” value is -5.3% (inactive) and the cell number change is -14.2%.

As to `CCN(c1cccc(C)c1)S(=O)(=O)c1cc(CN2C(=O)c3cccnc3C2=O)ccc1OC`, the Potency is 8.2 µM (active) and the cell number change is 7.63%.

`Cc1ccc(C23CC4CC(CC(C(=O)OCC(=O)N(C)C)(C4)C2)C3)cc1`: the “lipid storage change, negative = inhibition” value is 7.97% (inactive) and the cell number change was found to be 4.17%.

Take `CC(=O)Nc1ccc(S(=O)(=O)Nc2nnc(C3CCCCC3)s2)cc1`: the Potency is 3.66 µM (active) and the cell number change is 6.53%.

Regarding `CN(C)c1ccc(/C=N/NC(=O)c2nnn(-c3nonc3N)c2CN(C)c2ccccc2)cc1`, the call was inactive and the cell number change stood at 24.5%.

As to `CC(C)c1ccc(/C=N/NC(=O)CC(=O)NC2CCCCC2)cc1`, the “lipid storage change, negative = inhibition” value is 20.4% (inactive) and the cell number change is 0.119%.

`O=C(CSc1ccccc1)NCc1ccco1`: the compound was classed as inactive and the cell number change was -1.34%.

As for `O=C(N/N=C/c1ccc([N+](=O)[O-])cc1)c1ccc2nc[nH]c2c1`, the “lipid storage change, negative = inhibition” value was 6.51% (inactive) and the cell number change is -15.6%.

For `Cc1ccc(-c2csc3ncnc(SCC(=O)c4ccc5c(c4)OCCO5)c23)cc1`, the Potency is 5.17 µM (active) and the cell number change is -23.9%.

Take `O=C(COC(=O)CSc1cc(Cl)ccc1Cl)Nc1ncc(C(F)(F)F)cc1Cl`: the “lipid storage change, negative = inhibition” value is 5.87% (inactive) and the cell number change is 1.5%.

As for `CC(=O)Nc1cccc(C(=O)NC2CCCc3c2cnn3-c2ccc(C(C)(C)C)cc2)c1` (centres undefined), the “lipid storage change, negative = inhibition” value was -8.75% (inactive) and the cell number change is -22.8%.

Consider `O=C(OCc1cc(Cl)ccc1OC(F)F)c1cccnc1`, for which the “lipid storage change, negative = inhibition” value is 8.44% (inactive) and the cell number change was 13.9%.

As for `Cc1ccccc1NC(=O)CSc1ccc(-c2ccco2)nn1`, the “lipid storage change, negative = inhibition” value is 6.34% (inactive) and the cell number change was -9.57%.

As to `COc1ccc(N2C(=O)/C(=C/c3ccc([N+](=O)[O-])cc3)N=C2C)c(OC)c1`, the “lipid storage change, negative = inhibition” value is 12.2% (inactive) and the cell number change turned out to be -0.57%.

In the case of `COc1ccc(C2C(C(=O)N3CCCCC3)CC(=O)N2c2ccc(OC)cc2)cc1` (centres undefined), the “lipid storage change, negative = inhibition” value was 20.1% (inactive) and the cell number change is -20%.

Regarding `CCN(CC)c1ccc(/C=N/NC(=S)NCc2ccccc2)c(O)c1`, the Potency was 11.6 µM (active) and the cell number change is -19.6%.

As for `CC(=O)Nc1ccc(NC(=O)CC(NC(=O)c2ccccc2)c2ccccc2)cc1` (centres undefined), the “lipid storage change, negative = inhibition” value is 2.63% (inactive) and the cell number change was determined as 19%.

As to `Cc1nc2nc(SCc3ccccc3)[nH]n2c(=O)c1CCC(C)C`, the “lipid storage change, negative = inhibition” value was -19.4% (inactive) and the cell number change was 19.7%.

For the compound `O=C1S/C(=C\c2ccccc2)C(=O)N1CC(O)Cn1c2ccccc2c2ccccc21` (centres undefined), the Potency is 9.2 µM (active) and the cell number change was 8.53%.

Regarding `CCCCCC/C=N/Nc1nnc(Cc2ccc(OC)c(OC)c2)c(=O)[nH]1`, the “lipid storage change, negative = inhibition” value is -24% (inactive).

As for `CC(C)(C)c1ccc(-n2ncc3c2CCCC3NC(=O)CCCn2cncn2)cc1` (centres undefined), the “lipid storage change, negative = inhibition” value was 8.93% (inactive) and the cell number change is 14.9%.

For the compound `O=C(CN1C(=O)NC2(CCCC2)C1=O)Nc1ccccc1-c1ccccc1`, the “lipid storage change, negative = inhibition” value was 7.06% (inactive).

For `COc1ccc(Cl)cc1NS(=O)(=O)c1cccc(C(=O)NCC(c2ccco2)N(C)C)c1` (centres undefined), the outcome was “inactive [at 0.369 µM]”.

As for `COc1cc2c(cc1OC)C1Cc3ccc(OC)c(OC)c3C[N+]1([O-])CC2` (centres undefined), the “lipid storage change, negative = inhibition” value is 0.646% (inactive) and the cell number change was 8.62%.

Take `CC(=O)N1N=C(c2ccc(NS(=O)(=O)c3ccccc3)cc2)CC1c1ccco1` (centres undefined): the Potency was 9.2 µM (active) and the cell number change is -11.6%.
